# A selection: hits, their analogues and other compounds. The true share with any hit is near 1.6%.
# S1P4 ag: S1P4 receptor agonists, primary screen, cell-based; 0.35% of 220,000 active; S1P4-expressing cell line, agonist reporter assay; AID 1509, 2009; activation, % at 4.98 µM; Sphingosine 1-phosphate receptor 4 (Homo sapiens), O95977; in the data active means activation above about 11%;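 further: 0% = DMSO vehicle and 100% = reference agonist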
# Target sequence (O95977 whole entry, looked up): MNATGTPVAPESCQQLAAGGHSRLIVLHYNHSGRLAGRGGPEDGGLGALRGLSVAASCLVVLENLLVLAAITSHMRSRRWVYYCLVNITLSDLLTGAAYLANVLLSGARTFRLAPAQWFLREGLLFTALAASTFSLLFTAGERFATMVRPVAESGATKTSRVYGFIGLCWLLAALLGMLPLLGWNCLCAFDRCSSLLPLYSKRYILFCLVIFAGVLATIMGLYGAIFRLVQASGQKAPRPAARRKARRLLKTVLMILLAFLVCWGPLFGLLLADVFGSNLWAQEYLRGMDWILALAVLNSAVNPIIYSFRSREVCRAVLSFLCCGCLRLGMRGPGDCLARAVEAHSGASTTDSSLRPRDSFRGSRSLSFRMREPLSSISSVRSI
# Arbovirus inh: antivirals against arbovirus infection, primary screen, cell-based, full library, 10K replicate subset | arbovirus infection cell-based antiviral screen | inhibition, % at 10 µM | 0.37% of 200,000 active | AID 1251, 2008; in the data active means inhibition above about 30%
# S1P3 antagonist: S1P3 receptor antagonists, primary screen, cell-based; Sphingosine 1-phosphate receptor 3 (Homo sapiens), Q99500; CHO S1P3 NFAT-BLA reporter, FRET fluorescence, antagonist mode; inhibition, % at 4.98 µM; 0.27% of 170,000 active;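 active means inhibition above the plate cutoff, the mean inhibition of test wells on that plate plus 3 SD, cut at about 28% in these data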;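 further: cells challenged with S1P at its EC80 of 0.8 µM; blue over green emission ratio from cleaved BLA substrate after 4 h stimulation; 0% = S1P-stimulated wells and 100% = unstimulated DMSO-only wells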
# p97 ATPase inh: inhibitors of human p97 ATPase, primary screen, biochemical | Transitional endoplasmic reticulum ATPase (Homo sapiens), P55072 | recombinant p97 ATPase, Kinase-Glo ATP luminescence, 3 h | inhibition, % at 8 µM | 0.42% of 220,000 active | AID 1481, 2009; in the data active means inhibition above about 15%;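 further: 0% = DMSO vehicle and 100% = wells lacking enzyme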
# S1P4 antagonist: S1P4 receptor antagonists, primary screen, cell-based; inhibition, % at 4.98 µM; Sphingosine 1-phosphate receptor 4 (Homo sapiens), O95977; 0.26% of 220,000 active; S1P4-expressing cells, antagonist mode, reporter read-out; AID 1510, 2009; in the data active means inhibition above about 29%;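 further: 0% = wells stimulated with agonist and 100% = vehicle wells without agonist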
# Redox H2O2 prof: compounds producing H2O2 with reducing agent – biochemical, NIH compound library profiling, artefact control for MLSCN library redox annotation, primary screen; 0.03% of 200,000 active; DTT-dependent redox cycling H2O2, phenol red/HRP absorbance; 100% = 100 µM peroxide control, 0% = buffer; activation, % at 10 µM; AID 878, 2007;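 active means activation of at least 50% relative to the plate's high and low controls in the primary single-dose screen; inactive means activation below 50%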;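 further: compound incubated with DTT at 0.8 mM final as the reducing agent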
# The depositor's hits bear a star; nt = not tested or not shown.
SMILES,S1P4 ag,Arbovirus inh,S1P3 antagonist,p97 ATPase inh,S1P4 antagonist,Redox H2O2 prof
O=C(COC(=O)c1ccc(Br)cc1)NCc1ccc(F)cc1,1,2,-14,0,9,0
CC(=O)c1ccc(NC(=S)Nc2cccc3cnccc23)cc1,0,nt,6,17*,8,nt
COC(=O)c1ccccc1NC(=O)CN1CCC(n2nnc3cc(C(F)(F)F)ccc32)CC1,-2,32*,nt,-1,8,0
CCN(CC)c1ncnc2scc(C3COc4ccccc4O3)c12 (stereo unspecified),1,6,nt,-2,-4,2
O=C1CSC(c2ccc(F)cc2)N1c1nnc(C23CC4CC(CC(C4)C2)C3)s1 (stereo unspecified),-1,-5,nt,4,2,0
OC1(c2ccc(Cl)cc2)CN(c2ccccc2)C2=[N+]1CCS2 (stereo unspecified),1,0,9,-1,-12,-1
Cc1cc(C(=O)OCC(=O)Nc2cc(S(=O)(=O)N3CCOCC3)ccc2Cl)c(C)o1,0,0,nt,16*,-4,0
Cn1cc([N+](=O)[O-])c(C(=O)Nc2cc(Oc3cccnc3)cc([N+](=O)[O-])c2)n1,-5,-37,nt,-1,31*,-7
COc1ccc(C2=CC(c3ccc(Cl)cc3)n3cnnc3N2)cc1OC (stereo unspecified),-1,50*,nt,4,11,0
Cc1cccc(C)c1-n1cccc1/C=C1/C(=N)N2C(=NC1=O)SN=C2S(C)(=O)=O,1,59*,-5,-2,7,-1
Cc1ccc2[nH]c(=O)cc(C(=O)OC(C)C)c2c1,0,-5,-25,4,1,0
O=C(Nc1nc(-c2ccccc2)cs1)c1cccs1,0,74*,32,7,4,-3
CCc1ccc(Cc2cnc(NC(=O)C3=NCCN3)s2)cc1,1,-17,-33,3,3,-3
CCOC(=O)C1CCCN(Cc2ccccc2Cl)C1 (stereo unspecified),-1,88*,nt,1,-6,0
COc1cccc(/C=N/N2C(=O)C3C4c5ccccc5C(c5ccccc54)C3C2=O)c1OC (stereo unspecified),13*,3,nt,6,7,0
CC(C)(C)C1CCc2c(sc(NC(=O)c3cccs3)c2C(=O)N2CCCCC2)C1 (stereo unspecified),-2,-18,nt,-4,0,1
Cc1ccc(Nc2nc(N)c([N+](=O)[O-])c(N3CCOCC3)n2)cc1C,2,51*,-17,2,-28,0
CCN(CC)c1nc(SCC(=O)O)nc(N(CC)CC)n1,1,11,27,15*,-17,1
CN=c1scc(-c2ccc(F)cc2)n1/N=C/c1ccc(O)c(O)c1,-1,-20,-12,5,12,0
COc1ccccc1-n1c(O)c(C=NCc2ccccn2)c2ccccc2c1=O,0,nt,10,15*,-12,nt
CC1=CCC2COC(c3ccc[n+](Cc4ccccc4)c3)C1C2 (stereo unspecified),0,-7,-8,1,-19,0
Nc1nc(-c2ccco2)cs1,-1,21,-8,3,-5,-1
Cc1ccc(C2CC(=O)c3cnn(-c4nc(C)cc(C)n4)c3C2)cc1 (stereo unspecified),2,36*,-22,3,-35,0
O=C(O)c1cccc(NC(=S)NC(=O)c2ccc(-c3ccc(Cl)cc3)o2)c1,-2,35*,-4,3,11,7
Cc1c2cc(O)c(=O)cc-2oc2cc(O)c(O)cc12,0,-10,7,29*,2,0
SMILES,S1P4 ag,Arbovirus inh,S1P3 antagonist,p97 ATPase inh,S1P4 antagonist,Redox H2O2 prof
O=C(O)c1ccc(-c2nc(-c3ccc(Cl)cc3)cs2)cc1,2,41*,3,-1,-18,-1
c1ccc(CCCCNCC2COc3ccccc3O2)cc1 (stereo unspecified),-1,2,-25,-1,-22,0
O=C1C2CCCN2C(c2cccc(F)c2)N1c1cccc(Cl)c1 (stereo unspecified),1,13,68*,0,-11,-2
CC1Cc2ccccc2N1C(=O)Cn1cc([N+](=O)[O-])cn1 (stereo unspecified),0,2,nt,2,-13,-6
Cc1nc2ccc(NC(=O)c3cc([N+](=O)[O-])cc([N+](=O)[O-])c3Cl)cc2s1,6,-29,-1,10,66*,2
O=C(Nc1ccccc1C(=O)NCc1ccccc1)c1ccccc1Br,3,5,-7,3,-16,0
NNc1ncnc2scc(-c3ccc(Cl)cc3)c12,0,-24,-5,-9,-24,-1
O=C(O)/C=C/c1ccc([N+](=O)[O-])o1,1,2,-19,5,-1,-2
CN(CCC#N)C(=O)COC(=O)c1ccc(Cl)c(S(N)(=O)=O)c1,1,8,2,-3,-18,1
CCCCCC1CC(CC(=O)Nc2ccc([N+](=O)[O-])cc2)C(=O)O1 (stereo unspecified),-2,7,0,6,0,0
O=C(NN1C(=O)C2C3c4ccccc4C(c4ccccc43)C2C1=O)C1CC1 (stereo unspecified),2,-1,-13,0,-13,0
Cc1ccc(CNC(=O)C(C)OC(=O)c2cccs2)cc1 (stereo unspecified),-3,1,nt,-5,-10,-5
COc1ccc(-n2cccc2/C=C2\C(=N)N3N=C(C(C)C)SC3=NC2=O)cc1,2,30*,10,-5,-35,0
O=C(NC(Nc1nc2ccc([N+](=O)[O-])cc2s1)(C(F)(F)F)C(F)(F)F)c1cccnc1,1,-38,3,3,17,0
CC(=O)N(CN1C(=O)c2ccccc2C1=O)c1cccc(C)c1,1,4,-27,3,-6,1
O=C(Nc1sc2c(c1C(=O)O)CCCCC2)c1ccccc1F,1,38*,-2,4,4,0
CCCNc1nc2c(c(=O)n(C)c(=O)n2C)n1CCc1ccccc1,1,6,-5,5,-2,2
O=C(CCS(=O)(=O)c1ccccc1)Nc1cccc2c1C(=O)NC2=O,2,3,-22,0,4,1
Cc1ccc(C(=O)N2CCN(Cc3ccc4c(c3)OCO4)CC2)o1,1,5,nt,-1,-6,-4
Cc1cc(NC(=O)CCC(=O)N(CC(=O)NC2CCCC2)Cc2ccc(F)cc2)no1,0,4,63*,-3,-7,-4
O=C(N/N=C/c1c(O)n(-c2ccccc2Cl)c(=O)c2ccccc12)c1cccnc1,1,36*,3,12,-8,-1
O=C(N/N=C/c1cn(Cc2ccccc2)c2ccccc12)c1cccnc1,-2,-4,28*,-1,-17,0
